# Results filed as inconclusive are left out. Entries that show only a call come without a potency. Calls of active or inactive are those of the source. Unless noted, calls come from the whole dose curve; as a rule, active = well fitted inhibition curve with a large enough effect; inconclusive = small, poorly fitted or top-dose-only effect; inactive = flat fitted curve, though single readings scatter.
# Assays:
# [1] = qHTS drug screen for cell cycle checkpoint inhibitors in PARPi-resistant BRCA-mutant ovarian cancer cell lines. (AID 1963452; calls by dose curve); conditions: PEO1/OlaR viability, CellTiter-Glo luminescence, 96 h, stronger effect = lower value
# Outline: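 PEO1, PEO4 and PEO1/OlaR ovarian cancer cells, 600 per well, exposed 96 h at 37C to a dilution series. Viability read by CellTiter-Glo luminescence, normalized to DMSO and empty wells; activity summarized as Z-AUC.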
# [2] = qHTS profiling for inhibitors of Plasmodium falciparum proliferation (AID 504749); note: nearly all actives have a fitted effect of over 60% in size; note: potency is the fitted concentration of half-maximal effect; conditions: P. falciparum in erythrocytes, SYBR Green DNA, 72 h
# Outline: (§1)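 P. falciparum-infected erythrocytes (0.3% parasitemia, 2.5% hematocrit) incubated with compound 72 h at 37 C, 5% CO2. Parasite DNA detected by SYBR Green after lysis, overnight at room temperature; normalised to 0.29 uM artemisinin and DMSO.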
# 3D7 = assay: as above; conditions: P. falciparum in erythrocytes, SYBR Green DNA, 72 h; series mostly up to 28.7 µM
# Outline: as §1
# 7G8 = assay: as above; conditions: P. falciparum in erythrocytes, SYBR Green DNA, 72 h; series mostly up to 28.7 µM
# Outline: as §1
# AA1029 = assay: as above; conditions: P. falciparum in erythrocytes, SYBR Green DNA, 72 h; series mostly up to 28.7 µM
# Outline: as §1
# AS120 = assay: as above; conditions: P. falciparum in erythrocytes, SYBR Green DNA, 72 h; series mostly up to 28.7 µM
# Outline: as §1
# ATS189 = assay: as above; conditions: P. falciparum in erythrocytes, SYBR Green DNA, 72 h; series mostly up to 28.7 µM
# Outline: as §1
# ATS95 = assay: as above; conditions: P. falciparum in erythrocytes, SYBR Green DNA, 72 h; series mostly up to 28.7 µM
# Outline: as §1
# C2A = assay: as above; conditions: P. falciparum in erythrocytes, SYBR Green DNA, 72 h; series mostly up to 28.7 µM
# Outline: as §1
# CP185 = assay: as above; conditions: P. falciparum in erythrocytes, SYBR Green DNA, 72 h; series mostly up to 28.7 µM
# Outline: as §1
# CP191 = assay: as above; conditions: P. falciparum in erythrocytes, SYBR Green DNA, 72 h; series mostly up to 28.7 µM
# Outline: as §1
# CP194 = assay: as above; conditions: P. falciparum in erythrocytes, SYBR Green DNA, 72 h; series mostly up to 28.7 µM
# Outline: as §1
# CP201 = assay: as above; conditions: P. falciparum in erythrocytes, SYBR Green DNA, 72 h; series mostly up to 28.7 µM
# Outline: as §1
# CP203 = assay: as above; conditions: P. falciparum in erythrocytes, SYBR Green DNA, 72 h; series mostly up to 28.7 µM
# Outline: as §1
# CP211 = assay: as above; conditions: P. falciparum in erythrocytes, SYBR Green DNA, 72 h; series mostly up to 28.7 µM
# Outline: as §1
# CP192 = assay: as above; conditions: P. falciparum in erythrocytes, SYBR Green DNA, 72 h; series mostly up to 28.7 µM
# Outline: as §1
# [3] = qHTS for identification of novel therapeutic agents for treatment of microphthalmiaassociated transcription factor (MiT) renal cell carcinoma (RCC) (AID 1963991); conditions: CellTiter-Glo, 48 h, stronger effect = lower value
# Outline: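 UOK109/UOK124/UOK145 (TFE3 fusions, three partners); 500 cells/well; MIPE v4.0, 1912 cpds, 11 conc.; 48 h, 37 C; CellTiter-Glo, 15 min RT; lum. Norm.: DMSO 100%, empty 0%.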
# [4] = measured here: PEO1 parental Z-AUC
# [5] = at 28.7 µM (top of the series), parasite line A
# [6] = at 28.7 µM (top of the series), parasite line B
# [7] = TFE3-RCC UOK109 viability, measured here: UOK109 Z-AUC
# [8] = TFE3-RCC viability, measured here: UOK124 Z-AUC
# [9] = TFE3-RCC viability, measured here: UOK145 Z-AUC
structure (smiles),measurement,setting,value
Cc1cc(C(C)(C)C)cc(C)c1CC1=NCCN1,Z-AUC,[1],0.735 (inactive)
same,Z-AUC,[1]; [4],0.684
same,Z-AUC,[1]; measured here: PEO4 Z-AUC,0.966
same,"activity, negative = inhibition","[2]; at 12.8 µM (top of the series), parasite line A",-3.52% (inactive)
same,"activity, negative = inhibition","[2]; at 12.8 µM (top of the series), parasite line B",-6.56% (inactive)
same,Potency,3D7,inactive
same,Potency,7G8,inactive
same,Potency,AA1029,inactive
same,Potency,AS120,inactive
same,Potency,ATS189,inactive
same,Potency,ATS95,inactive
same,Potency,C2A,inactive
same,Potency,CP185,inactive
same,Potency,CP191,inactive
same,Potency,CP194,inactive
same,Potency,CP201,inactive
same,Potency,CP203,inactive
same,Potency,CP211,inactive
COc1cc2c(c(OC)c1OC)-c1ccc(OC)c(=O)cc1[C@@H](NC(C)=O)CC2,Z-AUC,[1],-0.869 (inactive)
same,Z-AUC,[1]; [4],-1.12
same,Z-AUC,[1]; measured here: PEO4 Z-AUC,-1.62
same,"activity, negative = inhibition",[2]; [5],-2.78% (inactive)
same,"activity, negative = inhibition",[2]; [6],6.74% (inactive)
same,Potency,3D7,inactive
same,Potency,7G8,inactive
same,Potency,AA1029,inactive
same,Potency,AS120,inactive
same,Potency,ATS189,inactive
same,Potency,ATS95,inactive
same,Potency,C2A,inactive
same,Potency,CP185,inactive
same,Potency,CP191,inactive
same,Potency,CP192,inactive
same,Potency,CP194,inactive
same,Potency,CP201,inactive
same,Potency,CP203,inactive
same,Potency,CP211,inactive
CC(C)Cc1ccc(C(C)C(=O)O)cc1 (stereo unspecified),Z-AUC,[1],1.42 (inactive)
same,Z-AUC,[1]; [4],1.49
same,Z-AUC,[1]; measured here: PEO4 Z-AUC,1.2
same,z-score,[3]; [7],0.767
same,z-score,[3]; [8],0.849
same,z-score,[3]; [9],0.507
same,"activity, negative = inhibition",[2]; [5],5.92% (inactive)
same,"activity, negative = inhibition",[2]; [6],6.46% (inactive)
same,Potency,3D7,inactive
same,Potency,7G8,inactive
same,Potency,AA1029,inactive
same,Potency,AS120,inactive
same,Potency,ATS189,inactive
same,Potency,ATS95,inactive
same,Potency,C2A,inactive
same,Potency,CP185,inactive
same,Potency,CP191,inactive
same,Potency,CP192,inactive
same,Potency,CP194,inactive
same,Potency,CP201,inactive
same,Potency,CP203,inactive
same,Potency,CP211,inactive
CC12CC3CC(C)(C1)CC(N)(C3)C2,Z-AUC,[1],1.05 (inactive)
same,Z-AUC,[1]; [4],0.978
same,Z-AUC,[1]; measured here: PEO4 Z-AUC,0.935
same,"activity, negative = inhibition",[2]; [5],13.9% (inactive)
same,"activity, negative = inhibition",[2]; [6],1.67% (inactive)
same,Potency,3D7,inactive
same,Potency,7G8,8.91 µM (active)
same,Potency,AA1029,10 µM (active)
same,Potency,AS120,inactive
same,Potency,ATS189,inactive
same,Potency,C2A,inactive
same,Potency,CP185,inactive
same,Potency,CP191,inactive
same,Potency,CP192,inactive
same,Potency,CP194,inactive
same,Potency,CP201,inactive
same,Potency,CP203,inactive
same,Potency,CP211,inactive
CCCNCC(O)COc1ccccc1C(=O)CCc1ccccc1 (stereo unspecified),Z-AUC,[1],0.52 (inactive)
same,Z-AUC,[1]; [4],0.498
same,Z-AUC,[1]; measured here: PEO4 Z-AUC,0.0881
same,Potency,[2]; parasite line A,1 µM (active)
same,Potency,[2]; parasite line B,0.355 µM (active)
same,Potency,3D7,2 µM (active)
same,Potency,7G8,0.251 µM (active)
same,Potency,AA1029,0.631 µM (active)
same,Potency,AS120,0.316 µM (active)
same,Potency,ATS189,0.891 µM (active)
same,Potency,ATS95,0.631 µM (active)
same,Potency,C2A,1.78 µM (active)
same,Potency,CP185,1.26 µM (active)
same,Potency,CP191,1.26 µM (active)
same,Potency,CP192,2.13 µM (active)
same,Potency,CP194,3.38 µM (active)
same,Potency,CP201,6.75 µM (active)
same,Potency,CP203,1.69 µM (active)
same,Potency,CP211,4.78 µM (active)
Clc1ccc2nsnc2c1NC1=NCCN1,Z-AUC,[1],1.68 (inactive)
same,Z-AUC,[1]; [4],1.11
same,Z-AUC,[1]; measured here: PEO4 Z-AUC,1.24
same,"activity, negative = inhibition",[2]; [5],6.78% (inactive)
same,"activity, negative = inhibition",[2]; [6],-11.1% (inactive)
same,Potency,3D7,inactive
same,Potency,7G8,inactive
same,Potency,AA1029,inactive
same,Potency,AS120,inactive
same,Potency,ATS189,inactive
same,Potency,ATS95,inactive
same,Potency,C2A,inactive
same,Potency,CP185,inactive
same,Potency,CP191,inactive
same,Potency,CP192,inactive
same,Potency,CP194,inactive
same,Potency,CP201,inactive
same,Potency,CP211,inactive
CCC1(c2ccccc2)C(=O)NCNC1=O,Z-AUC,[1],1.12 (inactive)
same,Z-AUC,[1]; [4],0.974
same,Z-AUC,[1]; measured here: PEO4 Z-AUC,1.04
same,"activity, negative = inhibition",[2]; [5],6.87% (inactive)
same,"activity, negative = inhibition",[2]; [6],11.7% (inactive)
same,Potency,3D7,inactive
same,Potency,7G8,inactive
same,Potency,AA1029,inactive
same,Potency,AS120,inactive
same,Potency,ATS189,inactive
same,Potency,ATS95,inactive
same,Potency,C2A,inactive
same,Potency,CP185,inactive
same,Potency,CP191,inactive
same,Potency,CP192,inactive
same,Potency,CP194,inactive
same,Potency,CP201,inactive
same,Potency,CP203,inactive
same,Potency,CP211,inactive
CC[N+](CC)(CC)CCOc1cccc(OCC[N+](CC)(CC)CC)c1OCC[N+](CC)(CC)CC,Z-AUC,[1],0.722 (inactive)
same,Z-AUC,[1]; [4],0.846
same,Z-AUC,[1]; measured here: PEO4 Z-AUC,0.666
same,z-score,[3]; [7],0.0594
same,z-score,[3]; [8],0.771
same,z-score,[3]; [9],-0.103
same,"activity, negative = inhibition",[2]; [5],-0.0275% (inactive)
same,"activity, negative = inhibition",[2]; [6],10.3% (inactive)
same,Potency,3D7,inactive
same,Potency,7G8,inactive
same,Potency,AA1029,inactive
same,Potency,AS120,inactive
same,Potency,ATS189,inactive
same,Potency,ATS95,inactive
same,Potency,C2A,inactive
same,Potency,CP185,inactive
same,Potency,CP191,inactive
same,Potency,CP192,inactive
same,Potency,CP194,inactive
same,Potency,CP201,inactive
same,Potency,CP203,inactive
same,Potency,CP211,inactive
NCCc1cnc[nH]1,Z-AUC,[1],0.48 (inactive)
same,Z-AUC,[1]; [4],0.383
same,Z-AUC,[1]; measured here: PEO4 Z-AUC,0.867
same,z-score,[3]; [7],-0.102
same,z-score,[3]; [8],0.743
same,z-score,[3]; [9],0.389
same,"activity, negative = inhibition",[2]; [5],7.72% (inactive)
same,"activity, negative = inhibition",[2]; [6],10.7% (inactive)
same,Potency,7G8,inactive
same,Potency,AA1029,inactive
same,Potency,AS120,inactive
same,Potency,ATS189,inactive
same,Potency,C2A,inactive
same,Potency,CP185,inactive
same,Potency,CP191,inactive
same,Potency,CP192,inactive
same,Potency,CP194,inactive
same,Potency,CP201,inactive
same,Potency,CP203,inactive
same,Potency,CP211,inactive
Nc1c2c(nc3ccccc13)CCCC2,Z-AUC,[1],1.3 (inactive)
same,Z-AUC,[1]; [4],1.74
same,Z-AUC,[1]; measured here: PEO4 Z-AUC,1.21
same,z-score,[3]; [7],1.01
same,z-score,[3]; [8],0.33
same,z-score,[3]; [9],1.46
same,Potency,C2A,inactive
same,Potency,CP201,inactive
NC(=O)NO,Z-AUC,[1],1.41 (inactive)
same,Z-AUC,[1]; [4],1.02
same,Z-AUC,[1]; measured here: PEO4 Z-AUC,0.874
same,"activity, negative = inhibition",[2]; [5],16% (inactive)
same,"activity, negative = inhibition",[2]; [6],12.9% (inactive)
same,Potency,3D7,inactive
same,Potency,7G8,inactive
same,Potency,AA1029,inactive
same,Potency,AS120,inactive
same,Potency,ATS189,inactive
same,Potency,ATS95,inactive
same,Potency,C2A,inactive
same,Potency,CP185,inactive
same,Potency,CP191,inactive
same,Potency,CP192,inactive
same,Potency,CP194,inactive
same,Potency,CP201,inactive
same,Potency,CP203,inactive
same,Potency,CP211,inactive
O=C1N(c2ccccc2)c2ccccc2C1(Cc1ccncc1)Cc1ccncc1,Z-AUC,[1],-0.0273 (inactive)
same,Z-AUC,[1]; [4],0.843
same,Z-AUC,[1]; measured here: PEO4 Z-AUC,0.797
same,"activity, negative = inhibition",[2]; [5],1.98% (inactive)
same,"activity, negative = inhibition",[2]; [6],-9.11% (inactive)
same,Potency,3D7,inactive
same,Potency,7G8,8.91 µM (active)
same,Potency,AA1029,inactive
same,Potency,AS120,inactive
same,Potency,ATS189,inactive
same,Potency,ATS95,inactive
same,Potency,C2A,inactive
same,Potency,CP185,inactive
same,Potency,CP191,inactive
same,Potency,CP192,inactive
same,Potency,CP194,inactive
same,Potency,CP201,inactive
same,Potency,CP203,inactive
same,Potency,CP211,inactive

# Reference: PubChem BioAssay (NCATS)
